Assay [1] has as its target Aryl hydrocarbon receptor (Homo sapiens) (UniProt P35869). The assay is described as follows: ATG_Ahr_CIS: Attagene CIS-FACTORIAL HepG2 Assay for human Aryl Hydrocarbon Receptor (Ahr) (AID 2282930; active = hit-call score of the fitted dose curve at least 0.9, where 1 is the maximum; inactive = score below 0.9). The settings on record: HepG2 AhR cis-factorial reporter transcription; actives raise or lower the signal. In short, it runs like this:
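Following 24 h of chemical dosing, transfected HepG2 liver cells with cis-driven reporter units were lysed for RNA; reporter mRNA was quantified via RT-PCR and capillary electrophoresis, and responses fitted bidirectionally from DMSO.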

Assay [2] is described as follows: ATG_AP_1_CIS: Attagene CIS-FACTORIAL HepG2 Assay for human Activator Protein 1 (AP-1) (AID 2282931; active = hit-call score of the fitted dose curve at least 0.9, where 1 is the maximum; inactive = score below 0.9). The settings on record: HepG2 Attagene cis-factorial AP-1 reporter mRNA; actives raise or lower the signal. In short, it runs like this: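 We transfected HepG2 cells transiently with a set of cis-regulated reporter transcription units, dosed them for 24 h, and quantified reporter mRNA via RT-PCR and capillary electrophoresis, scoring gain or loss of signal relative to DMSO.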

Assay [3] is described as follows: ATG_E_Box_CIS: Attagene CIS-FACTORIAL HepG2 Assay for human Enhancer Box (E-box) (AID 2282936; active = hit-call score of the fitted dose curve at least 0.9, where 1 is the maximum; inactive = score below 0.9). The conditions noted are these: HepG2 E-box cis-reporter transcription, actives raise or lower the signal. A digest of the protocol: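 Endogenous transcription factor activity was sensed in human HepG2 liver cells through transfected cis-promoter reporter units. After 24 h of dosing, total RNA was reverse-transcribed and reporter cDNA resolved by capillary electrophoresis.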

Assay [4] in a line: ATG_GRE_CIS: Attagene CIS-FACTORIAL HepG2 Assay for human Glucocorticoid Response Elements (GRE) (AID 2282947; active = hit-call score of the fitted dose curve at least 0.9, where 1 is the maximum; inactive = score below 0.9). The conditions noted are these: HepG2 GRE cis-reporter, Attagene multiplex mRNA; actives raise or lower the signal. In short, it runs like this:
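Cells (HepG2) bearing transfected cis-promoter reporter transcription units were treated with chemical for 24 hours. Reporter mRNA was measured via RT-PCR with capillary electrophoresis, and activity was fitted in both directions relative to DMSO.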

The target of assay [5] is Hypoxia-inducible factor 1-alpha (Homo sapiens) (UniProt Q16665). The assay can be described thus: ATG_HIF1a_CIS: Attagene CIS-FACTORIAL HepG2 Assay for human Hypoxia Inducible Factor 1 (HIF1A) (AID 2282951; active = hit-call score of the fitted dose curve at least 0.9, where 1 is the maximum; inactive = score below 0.9). The conditions noted are these: HepG2 Attagene cis-factorial HIF1a reporter transcription; actives raise or lower the signal. In short, it runs like this: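 Cis-element reporter constructs were transiently transfected into HepG2 cells, which were treated for 24 h; reporter RNA was reverse-transcribed, amplified, labelled and resolved by capillary electrophoresis.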

A short description of assay [6]: ATG_PBREM_CIS: Attagene CIS-FACTORIAL HepG2 Assay for human Phenobarbital-responsive Enhancer Module (PBREM) (AID 2282955; active = hit-call score of the fitted dose curve at least 0.9, where 1 is the maximum; inactive = score below 0.9). The settings on record: HepG2 PBREM cis-reporter, Attagene multiplexed transcription; actives raise or lower the signal. In short, it runs like this: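 Multiplexed cis-reporter readout in human hepatoma HepG2 cells; PBREM-regulated transcript quantified after 24 h exposure by fluorescent RT-PCR fragment analysis. Signal changes up or down fitted relative to DMSO.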

A short description of assay [7]: ATG_PPRE_CIS: Attagene CIS-FACTORIAL HepG2 Assay for human Peroxisome Proliferator-activated Response Element (PPRE) (AID 2282958; active = hit-call score of the fitted dose curve at least 0.9, where 1 is the maximum; inactive = score below 0.9). The conditions noted are these: HepG2 PPRE cis-element reporter, Attagene transcription factor profiling; actives raise or lower the signal. In short, it runs like this:
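DMSO served as negative control and baseline for bidirectional curve fitting. Signal came from PPRE-regulated reporter mRNA in HepG2 cells, measured 24 h post-dosing by RT-PCR, 6-FAM primer extension and capillary electrophoresis.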

Assay [8] in a line: ATG_M_06_TRANS: Attagene TRANS-FACTORIAL HepG2 Assay for M06 Transcription Factor (Internal Marker) (AID 2282983).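 Note: reporter transcript level by RT-PCR then capillary electrophoresis fluorescence.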 The conditions noted are these: HepG2 Attagene TRANS M06 internal marker reporter. In short, it runs like this:
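Background control endpoint: reporter mRNA from transiently transfected HepG2 after 24 h dosing, detected by RT-PCR with capillary electrophoresis fluorescence. Analysed for gain versus DMSO.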

The nature of assay [9]: ATG_NFI_CIS: Attagene CIS-FACTORIAL HepG2 Assay for human Nuclear Factor I (NFI) (AID 2282989; active = hit-call score of the fitted dose curve at least 0.9, where 1 is the maximum; inactive = score below 0.9). The conditions noted are these: HepG2 cis-regulatory reporter, NFI response element transcription; actives raise or lower the signal. A digest of the protocol: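 Read-out: reporter mRNA via RT-PCR plus capillary electrophoresis with fluorescence detection. Transiently transfected HepG2 (endogenous TF activity on cis promoters), 24 h compound exposure; gain or loss of signal fitted against DMSO.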

Assay [10] deals with Peroxisome proliferator-activated receptor gamma (Homo sapiens) (UniProt P37231). The assay is described as follows: ATG_PPARg_TRANS: Attagene TRANS-FACTORIAL HepG2 Assay for human Peroxisome Proliferator-activated Receptor-gamma (PPARg) (AID 2283007). A digest of the protocol: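 Chimeric NR-Gal4 transactivation is measured in transiently transfected HepG2 cells by reporter mRNA induction at 24 h. Detection uses RT-PCR with fluorescent labelling and capillary electrophoresis; DMSO defines baseline.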

Assay [11] has as its target Retinoic acid receptor RXR-alpha (Homo sapiens) (UniProt P19793). The assay is described as follows: ATG_RXRa_TRANS: Attagene TRANS-FACTORIAL HepG2 Assay for human Retinoid X Receptor alpha (RXRa) (AID 2283012). A digest of the protocol: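 Measures exogenous chimeric NR-GAL4 activity in transfected HepG2 liver cells after 24 h of dosing. Induced reporter mRNA was detected by RT-PCR with capillary electrophoresis, and gain of signal was analysed against DMSO.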

Assay [12] deals with human Retinoid X Receptor beta (RXRb), RXRB (gene 6257) (UniProt P28702). The assay is described as follows: ATG_RXRb_TRANS: Attagene TRANS-FACTORIAL HepG2 Assay for human Retinoid X Receptor beta (RXRb) (AID 2283013). A digest of the protocol:
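Chimeric receptor-Gal4 activity was assessed in transiently transfected human HepG2 cells after 24 h exposure. Transcripts from GAL4-UAS reporters were quantified by fluorescent RT-PCR and capillary electrophoresis, with DMSO as negative control and baseline.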

Assay [13] has as its target Cellular tumor antigen p53 (Homo sapiens) (UniProt P04637). The assay can be described thus: TOX21_p53_BLA_p2_ratio: Tox21 HCT-116 p53 Agonism Beta-lactamase Assay, Ratio, Phase 2 (AID 2283592). In short, it runs like this: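 Plated HCT116 p53-bla cells (4000/well) received compound after 5 h, then 16 h at 37C/5% CO2. CCF4-AM added, 2 h RT. Ratio of 460 to 530 nm emission taken as the p53 reporter signal.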

The target is the same in assay [14]. The assay can be described thus: TOX21_p53_BLA_p5_ratio: Tox21 HCT-116 p53 Agonism Beta-lactamase Assay, Ratio, Phase 5 (AID 2283599). In short, it runs like this:
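HCT-116 cells carrying a p53-inducible beta-lactamase reporter were seeded at 4000 cells/well and dosed after 5 h with compound in DMSO (217-fold dilution). After 16 h at 37C, CCF4-AM substrate was added for 2 h, and the 460/530 nm emission ratio was scored as gain-of-signal versus DMSO.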

Assay [15] shares this target. The assay is described as follows: TOX21_p53_BLA_p4_ratio: Tox21 HCT-116 p53 Agonism Beta-lactamase Assay, Ratio, Phase 4 (AID 2283601). In short, it runs like this: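 HCT116 cells carrying an inducible beta-lactamase reporter were plated at 4000 cells/well, rested 5 h, then exposed to compounds in DMSO (217-fold dilution) for 16 h at 37C. CCF4-AM substrate was loaded 2 h at room temperature; 460/530 nm emission ratio scored gain-of-signal versus DMSO.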

Assay [16] in a line: ACEA_ER_AUC_viability: ACEA Biosciences xCELLigence Real-Time Cell Analysis on Estrogen Receptor Agonism for Viability (AID 2283782).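 Note: hit means loss of impedance signal meaning reduced cell growth or viability.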 A digest of the protocol: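 Continuous-exposure impedance cell analysis uses T-47D cells in charcoal-stripped serum, eight 1:4 dilutions topping at 100 uM final, biological duplicate. Area under the growth curve at 80 h is fitted against DMSO baseline.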

Assay [17] is described as follows: ATG_M_61_CIS: Attagene CIS-FACTORIAL HepG2 Assay for M61 Transcription Factor (Internal Marker) (AID 2282937; active = hit-call score of the fitted dose curve at least 0.9, where 1 is the maximum; inactive = score below 0.9). The settings on record: HepG2 Attagene CIS-FACTORIAL M61 internal marker reporter; actives raise or lower the signal. In short, it runs like this: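 Multiplexed reporter mRNA assay, HepG2 human hepatoma cells, 24 h treatment. Signal: FAM-labelled, HpaI-digested RT-PCR fragments by CE. Fit: bidirectional, baseline DMSO.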

The nature of assay [18]: ATG_M_19_TRANS: Attagene TRANS-FACTORIAL HepG2 Assay for M19 Transcription Factor (Internal Marker) (AID 2282974). The conditions noted are these: HepG2 Attagene TRANS-FACTORIAL M19 internal marker reporter. A digest of the protocol: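 Multiplexed TRANS format: HepG2 liver cells bearing transient GAL4-UAS reporter units, chemical treatment 24 h, reporter transcripts quantified by RT-PCR plus capillary electrophoresis. DMSO defines baseline.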

Assay [19] is described as follows: ATG_M_32_TRANS: Attagene TRANS-FACTORIAL HepG2 Assay for M32 Transcription Factor (Internal Marker) (AID 2282984).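 Note: transcript level of a background control reporter unit measured by RT-PCR and capillary electrophoresis.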 The conditions noted are these: HepG2 Attagene TRANS M32 internal marker reporter. A digest of the protocol:
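After 24 h dosing of transfected HepG2 cells, total RNA was reverse-transcribed, reporter sequences PCR-amplified, 6-FAM labelled by primer extension and HpaI-digested before capillary electrophoresis. Signal increase over DMSO was fitted.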

A short description of assay [20]: TOX21_p53_BLA_p5_viability: Viability Assessment in the Tox21 HCT-116 p53 Agonism Beta-lactamase Assay, Phase 5 (AID 2283600). In short, it runs like this:
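Workflow: seed 4000 cells per well, wait 5 h, add compounds (DMSO, 217-fold dilution), incubate 16 h, load CCF4-AM 2 h, add CellTiter-Glo, read luminescence after 30 min.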

Results filed as inconclusive are left out. Calls of active or inactive are those of the source. Rule for the calls, unless noted: active = hit-call score of the fitted dose curve at least 0.9, where 1 is the maximum; inconclusive = response in the unintended direction; inactive = score below 0.9.

Chain of Peroxisome proliferator-activated receptor gamma (Homo sapiens) (P37231 whole entry, looked up, the tested form may be a part): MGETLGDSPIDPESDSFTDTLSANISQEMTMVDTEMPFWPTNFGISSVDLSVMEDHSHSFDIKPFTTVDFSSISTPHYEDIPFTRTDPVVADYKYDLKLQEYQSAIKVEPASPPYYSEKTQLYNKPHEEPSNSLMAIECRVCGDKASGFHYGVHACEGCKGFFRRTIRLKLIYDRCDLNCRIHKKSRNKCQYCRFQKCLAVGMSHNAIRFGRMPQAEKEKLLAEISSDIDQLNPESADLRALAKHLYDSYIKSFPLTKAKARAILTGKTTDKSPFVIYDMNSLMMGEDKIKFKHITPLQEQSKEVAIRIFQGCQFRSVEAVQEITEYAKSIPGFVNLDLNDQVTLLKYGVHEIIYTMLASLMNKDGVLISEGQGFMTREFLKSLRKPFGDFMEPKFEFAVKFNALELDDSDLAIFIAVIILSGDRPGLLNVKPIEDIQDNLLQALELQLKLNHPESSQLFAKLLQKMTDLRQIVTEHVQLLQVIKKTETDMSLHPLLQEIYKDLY
Chain of Aryl hydrocarbon receptor (Homo sapiens) (P35869 whole entry, looked up): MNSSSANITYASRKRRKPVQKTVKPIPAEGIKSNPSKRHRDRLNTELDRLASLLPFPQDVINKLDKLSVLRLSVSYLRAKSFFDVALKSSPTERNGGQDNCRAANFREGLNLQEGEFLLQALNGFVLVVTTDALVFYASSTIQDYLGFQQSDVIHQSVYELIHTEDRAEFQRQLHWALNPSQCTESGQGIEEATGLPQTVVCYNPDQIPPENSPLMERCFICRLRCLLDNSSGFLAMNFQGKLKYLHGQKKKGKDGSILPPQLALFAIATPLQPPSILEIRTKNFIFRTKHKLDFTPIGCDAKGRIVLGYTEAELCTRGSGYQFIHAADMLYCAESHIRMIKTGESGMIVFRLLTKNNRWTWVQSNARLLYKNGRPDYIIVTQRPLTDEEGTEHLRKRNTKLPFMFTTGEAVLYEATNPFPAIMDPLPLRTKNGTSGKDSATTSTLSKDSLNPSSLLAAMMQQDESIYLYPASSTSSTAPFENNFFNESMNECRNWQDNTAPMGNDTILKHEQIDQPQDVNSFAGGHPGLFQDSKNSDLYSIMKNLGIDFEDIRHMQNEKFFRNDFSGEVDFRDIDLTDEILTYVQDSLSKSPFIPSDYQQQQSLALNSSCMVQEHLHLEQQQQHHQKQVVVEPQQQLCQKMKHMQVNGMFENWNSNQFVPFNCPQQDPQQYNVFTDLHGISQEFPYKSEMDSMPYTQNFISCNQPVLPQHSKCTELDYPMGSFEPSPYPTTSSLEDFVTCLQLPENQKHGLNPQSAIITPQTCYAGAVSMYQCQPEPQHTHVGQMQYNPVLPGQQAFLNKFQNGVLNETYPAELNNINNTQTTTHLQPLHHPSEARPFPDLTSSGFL
Chain of Retinoic acid receptor RXR-alpha (Homo sapiens) (P19793 whole entry, looked up, the tested form may be a part): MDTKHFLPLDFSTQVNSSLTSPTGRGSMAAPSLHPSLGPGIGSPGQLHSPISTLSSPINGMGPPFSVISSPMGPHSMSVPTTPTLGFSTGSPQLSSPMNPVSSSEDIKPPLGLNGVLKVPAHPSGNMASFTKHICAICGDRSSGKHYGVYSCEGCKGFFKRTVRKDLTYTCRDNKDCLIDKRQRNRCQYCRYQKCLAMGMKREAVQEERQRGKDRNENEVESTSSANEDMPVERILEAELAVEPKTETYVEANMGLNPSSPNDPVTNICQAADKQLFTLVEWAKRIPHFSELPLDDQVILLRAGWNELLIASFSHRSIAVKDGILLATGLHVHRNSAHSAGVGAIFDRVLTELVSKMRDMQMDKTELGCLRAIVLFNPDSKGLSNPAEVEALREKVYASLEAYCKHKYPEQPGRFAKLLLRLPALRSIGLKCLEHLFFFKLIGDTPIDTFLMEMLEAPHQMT
Chain of human Retinoid X Receptor beta (RXRb), RXRB (gene 6257) (P28702 whole entry, looked up, the tested form may be a part): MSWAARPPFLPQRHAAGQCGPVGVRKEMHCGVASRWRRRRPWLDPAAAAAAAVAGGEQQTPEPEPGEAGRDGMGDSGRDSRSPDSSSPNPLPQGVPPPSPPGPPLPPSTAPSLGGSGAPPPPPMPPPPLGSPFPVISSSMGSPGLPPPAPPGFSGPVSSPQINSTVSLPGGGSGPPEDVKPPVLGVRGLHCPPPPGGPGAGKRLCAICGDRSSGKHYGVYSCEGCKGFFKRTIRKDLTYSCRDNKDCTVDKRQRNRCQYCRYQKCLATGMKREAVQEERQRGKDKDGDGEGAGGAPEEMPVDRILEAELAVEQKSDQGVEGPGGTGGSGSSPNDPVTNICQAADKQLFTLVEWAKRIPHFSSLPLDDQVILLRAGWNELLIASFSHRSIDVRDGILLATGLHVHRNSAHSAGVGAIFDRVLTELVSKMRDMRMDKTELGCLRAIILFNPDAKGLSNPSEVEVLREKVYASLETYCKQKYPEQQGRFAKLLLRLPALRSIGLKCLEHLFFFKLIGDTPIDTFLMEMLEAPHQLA
Chain of Cellular tumor antigen p53 (Homo sapiens) (P04637 whole entry, looked up): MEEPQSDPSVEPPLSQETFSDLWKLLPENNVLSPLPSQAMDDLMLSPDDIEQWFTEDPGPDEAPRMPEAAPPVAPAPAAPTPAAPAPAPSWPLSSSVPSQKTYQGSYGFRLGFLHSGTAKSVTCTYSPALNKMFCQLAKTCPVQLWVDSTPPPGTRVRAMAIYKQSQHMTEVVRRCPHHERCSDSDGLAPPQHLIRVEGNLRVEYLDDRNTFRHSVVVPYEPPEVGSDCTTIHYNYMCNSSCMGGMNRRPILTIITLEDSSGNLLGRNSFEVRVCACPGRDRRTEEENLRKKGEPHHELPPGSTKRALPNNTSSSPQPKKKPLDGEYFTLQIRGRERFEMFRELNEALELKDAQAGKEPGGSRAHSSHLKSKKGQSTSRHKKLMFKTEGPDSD
Chain of Hypoxia-inducible factor 1-alpha (Homo sapiens) (Q16665 whole entry, looked up): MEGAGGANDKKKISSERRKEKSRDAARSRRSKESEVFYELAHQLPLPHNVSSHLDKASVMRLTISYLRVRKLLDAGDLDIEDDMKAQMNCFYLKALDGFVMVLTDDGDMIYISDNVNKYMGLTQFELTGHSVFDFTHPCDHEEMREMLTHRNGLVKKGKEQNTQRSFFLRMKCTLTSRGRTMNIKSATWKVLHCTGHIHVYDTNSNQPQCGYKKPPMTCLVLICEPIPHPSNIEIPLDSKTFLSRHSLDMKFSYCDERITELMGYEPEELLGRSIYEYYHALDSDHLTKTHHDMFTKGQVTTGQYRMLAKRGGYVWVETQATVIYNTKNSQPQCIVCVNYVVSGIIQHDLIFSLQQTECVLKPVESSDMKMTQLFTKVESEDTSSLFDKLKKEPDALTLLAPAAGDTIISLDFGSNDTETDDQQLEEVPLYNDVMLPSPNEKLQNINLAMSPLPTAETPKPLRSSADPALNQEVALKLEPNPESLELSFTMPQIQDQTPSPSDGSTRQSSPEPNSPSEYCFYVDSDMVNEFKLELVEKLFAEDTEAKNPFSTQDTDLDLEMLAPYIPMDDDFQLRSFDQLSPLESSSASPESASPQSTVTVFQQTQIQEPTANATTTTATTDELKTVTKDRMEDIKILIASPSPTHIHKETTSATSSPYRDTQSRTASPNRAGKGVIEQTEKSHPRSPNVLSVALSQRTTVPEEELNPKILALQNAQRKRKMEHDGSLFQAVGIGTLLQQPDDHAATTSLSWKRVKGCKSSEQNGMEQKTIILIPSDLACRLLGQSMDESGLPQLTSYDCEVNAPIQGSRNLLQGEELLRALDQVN

The AC50 is the midpoint of the concentration-response curve, whichever way the signal moves. Turning to `O=c1c2ccccc2c(=O)c2c1cc(Cl)c1[nH]c3c([nH]c12)c(Cl)cc1c(=O)c2ccccc2c(=O)c13`, the AC50 in assay [1] was 33.6 µM (active); in [10], 40.5 µM (active); in [12], 138 µM (active); in [16] it was 6.28 µM (active). Besides, the outcome in [2], in assay [3], in assay [4], in [5], in assay [6] and in [7] was inactive. The outcome in assay [8], in [9], in [11], in [13], in assay [14] and in assay [15] was inactive.
Turning to `CCCCCCC1CCOC1=O` (configuration not stated), the outcome in assay [1], in assay [2], in assay [3], in [17], in [4] and in [5] was inactive. Further, the result in [6], in [18], in [19], in assay [9], in assay [10] and in [13] was inactive. For the same molecule, the outcome in assay [14], in [20] and in [15] was inactive. Besides, the AC50 in assay [16] is 23.3 µM (active).
Take `O=S(=O)(c1ccccc1)c1ccccc1`: the outcome in assay [1], in assay [2], in assay [17], in assay [5], in assay [6] and in assay [7] was inactive. Besides, the molecule was called inactive in assay [18], in [19], in assay [9], in [10], in [11] and in [13]. Also, the outcome in [14], in assay [20], in [15] and in assay [16] was inactive.
Turning to `SCc1ccco1`, the molecule was called inactive in assay [1], in assay [3], in assay [17], in assay [4], in assay [5] and in [6]. Also, the result in assay [7], in assay [18], in assay [8], in [19], in [9] and in assay [12] was inactive. In assay [16], the result was inactive. Besides, the AC50 in [2] was 52 µM (active); in [10], 27.9 µM (active).
For the molecule `CC1CCCC1.[C-]#[O+].[C-]#[O+].[C-]#[O+].[Mn]`, the AC50 was 12.5 µM (active) in assay [1] and 16.8 µM (active) in assay [3]. Further, the molecule was classed as inactive in [2], in assay [4], in assay [5], in assay [6], in [7] and in assay [18]. The result in [19], in assay [11], in [12], in assay [13], in assay [14] and in assay [20] was inactive. In addition, the outcome in [15] was inactive.
Turning to `[CH3][Sn]([CH3])([Cl])[Cl]`, the result in [1], in assay [2], in assay [3], in [17], in [5] and in [6] was inactive. Also, the outcome in assay [7], in assay [18], in [19], in assay [9], in assay [10] and in assay [12] was inactive. For the same molecule, the AC50 in assay [16] is 21.3 µM (active).
As to `CC(C)[C@@H](C(=O)O[C@@H](C#N)c1cccc(Oc2ccccc2)c1)c1ccc(Cl)cc1`, the call in assay [1], in [2], in [3], in [17], in assay [5] and in [6] was inactive. In addition, the outcome in [7], in assay [8], in [19], in [10], in [12] and in [13] was inactive. The molecule was classed as inactive in assay [20] and in assay [15].
`CCOC(=O)NC(=S)Nc1ccccc1NC(=S)NC(=O)OCC`: the call in assay [1], in assay [2], in assay [4], in [5], in assay [7] and in assay [8] was inactive. The molecule was called inactive in assay [19], in assay [9], in assay [10] and in assay [20]. Besides, the figures for the AC50 in assay [13], in assay [14] and in assay [15] were 59.6 µM (active), 77.3 µM (active) and 64 µM (active), respectively.
Turning to `C=CC(=O)OCC(CC)CCCC` (configuration not stated), the call in [1], in assay [2], in assay [3], in [17], in [4] and in assay [5] was inactive. The result in [6], in [7], in assay [18], in [19], in [9] and in [10] was inactive. Moreover, the result in assay [11], in assay [12], in [13], in [14], in assay [20] and in [15] was inactive. Also, in assay [16], the outcome was inactive.

For the origin of these results see PubChem BioAssay (EPA / NIEHS).
